Polio RdRp inh – poliovirus RdRp elongation inhibitors, primary screen, biochemical, fluorescence polarization, total intensity | 150,000 tested, 0.66% active | % elongation, % (compound at 16.7 µg/mL) | Genome polyprotein (Poliovirus type 1 (strain Mahoney)), P03300 | AID 588519, 2011 | poliovirus polymerase elongation; stronger effect = lower value; in the data active means % elongation below about 90%
MenB inh – M. tuberculosis MenB inhibitors, primary screen, biochemical, absorbance. 1,4-dihydroxy-2-naphthoyl-CoA synthase (Mycobacterium tuberculosis (strain ATCC 25618 / …. MenB enzyme assay, absorbance read-out. inhibition, % (no concentration beside the values). 100,000 tested, 0.43% active. AID 540299, 2011; in the data active means inhibition above about 21%, passing the limit was not always enough
Target sequence (P9WNP5 whole entry, looked up): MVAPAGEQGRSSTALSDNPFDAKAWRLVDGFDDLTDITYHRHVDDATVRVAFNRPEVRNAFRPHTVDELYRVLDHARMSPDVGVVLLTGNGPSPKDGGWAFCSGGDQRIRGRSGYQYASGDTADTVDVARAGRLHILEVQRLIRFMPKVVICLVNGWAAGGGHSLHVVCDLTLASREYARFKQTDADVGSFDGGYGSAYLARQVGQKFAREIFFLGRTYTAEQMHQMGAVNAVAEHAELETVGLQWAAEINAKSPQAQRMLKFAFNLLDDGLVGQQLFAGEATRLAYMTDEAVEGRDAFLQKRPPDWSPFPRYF
Mtb MbtI inh – MbtI salicylate synthase inhibitors, primary screen, biochemical, fluorescence intensity | P9WFX0 | purified MbtI enzyme, fluorescence intensity read-out | inhibition, % (concentration not given with the values) | 100,000 tested, 0.89% active | AID 493033, 2011; in the data active means inhibition mostly above about 56%, no sharp cut-off; inactive means mostly below about 77%
Starred values were filed as active, the others as inactive; i = inactive; x = no result given. The list is not random: actives were taken first. Their share in the collection is about 1.4%.

SMILES | Polio RdRp inh | MenB inh | Mtb MbtI inh
CC1CN(C(=O)COC(=O)c2ccc3c(c2)C(=O)N(c2ccc(Cl)cc2)C3=O)CC(C)O1 (stereo not drawn) | 106.0 | 8.8 | -12.1
O=C1c2ccccc2C(=O)N1CCc1nn2c(-c3cccnc3)nnc2s1 | 100.0 | 8.9 | 86.7*
Cc1cc(/N=C/C=C2\N(C)c3ccccc3C2(C)C)n(CCC#N)n1 | 102.0 | x | 7.1
O=C(/C=C/c1ccco1)Nc1cccc(C(F)(F)F)c1 | 102.0 | -12.4 | 17.1
Cc1nc2sccn2c1-c1csc(Nc2cccc(Cl)c2C)n1 | 99.0 | -10.5 | 70.2*
COCCOc1ccc(C(F)(F)F)cc1NC(=O)c1ccno1 | 102.0 | -17.7 | 0.2
Cc1ccc(-c2nc(I)ccc2O)cc1 | 99.0 | 38.6* | i
O=c1[nH][nH]c(=S)n1CCc1ccccc1 | 93.0 | -13.1 | 67.8*
CC(C)c1ccc(NC(=S)N=C(N)N)cc1 | 99.0 | -16.3 | 6.8
CN(C)Cc1nc2ccccc2c(=O)n1Cc1nc(-c2cc3ccccc3o2)cs1 | 103.0 | -29.3 | 8.4
Cc1ccc(OC(=O)c2cccnc2)cc1 | 102.0 | 51.9* | 1.5
CCNc1ncnc2c1nnn2C | 103.0 | x | x
COC(=O)C1C(O)=C(C=Nc2ccccc2)C(=O)CC1(C)C (stereo not drawn) | 101.0 | 33.8* | 30.9
Cc1cc(/C=C2/SC(=O)N(C)C2=O)c(C)n1-c1ccccc1 | 109.0 | -21.7 | x
O=c1n(CN2CCOCC2)c2ccccc2n1CN1CCOCC1 | 108.0 | -3.3 | x
CCc1ccc(OC(=O)CSc2nnc(-c3ccc4c(c3)OCO4)o2)cc1 | 102.0 | x | x
COC(=O)C1C(=O)CC(=O)CC1c1ccco1 (stereo not drawn) | 100.0 | 39.9* | 0.7
Nn1c(Cc2cccc3ccccc23)nnc1SCC(=O)N1CCCC1=O | 103.0 | -32.2 | 19.3
CCOc1ccc(-c2c(=O)n(O)c3ccccc3[n+]2[O-])cc1 | 99.0 | -142.2 | 86.8*
Nc1nc(COC(=O)C2COc3ccccc3O2)nc(Nc2ccccc2)n1 (stereo not drawn) | 105.0 | -10.0 | 4.1
Cc1ccc2c(c1)c1c(n2C)C(O)CCC1 (stereo not drawn) | 99.0 | -43.6 | x
CCN(CC)C(=O)C(Cc1ccccc1)N1C(=O)C2C3C=CC(C3)C2C1=O (stereo not drawn) | 102.0 | 13.5 | -3.3
COCCCNC(=O)c1cc(-c2cccnc2)nc2ccc(S(=O)(=O)N3CCC(C)CC3)cc12 | 47.0* | x | x
CC(C)C(=O)N1CCC(c2nc(-c3ccc(F)cc3)no2)CC1 | 101.0 | 24.1 | 9.1
CC(C)(C)Sc1ccc(C(=O)O)s1 | x | x | 57.4*
SMILES | Polio RdRp inh | MenB inh | Mtb MbtI inh
CCN(Cc1ccccc1)C(=O)CN1C(=O)c2ccccc2C1=O | x | x | -2.2
C=C(C)CSc1nc2ccccc2s1 | 103.0 | 1.1 | -10.6
COc1ccc(N2CCN(C(=O)CCC3=NS(=O)(=O)c4ccc(C(F)(F)F)cc4N3)CC2)cc1 | 104.0 | -24.9 | 23.6
CCCn1nnnc1SCC(=O)c1ccccc1 | 103.0 | 30.6* | 3.3
O=C(Nc1ccc(-n2cnnn2)cc1)C1c2ccccc2Oc2ccccc21 | 105.0 | -14.2 | -11.4
COC(=O)[C@@H](N)CCCN=C(N)N[N+](=O)[O-] | 101.0 | -5.4 | 5.3
CC1CCCC(C)N1C(=O)c1cc2cccnc2n(Cc2ccccc2)c1=O (stereo not drawn) | 109.0 | -21.0 | 1.7
CSc1sc(C(=O)Sc2ccccc2)c2c1S(=O)(=O)N(C)c1ccccc1-2 | 99.0 | -38.5 | -6.0
CC(NCCC(=O)O)c1ccccc1 (stereo not drawn) | 99.0 | 34.5* | -3.5
NC(=O)NC1(C(F)(F)F)Oc2ccccc2O1 | 105.0 | -15.1 | -11.5
CCc1ccc(C2CC(=O)N3CN(c4ccccc4)CSC3=C2C#N)cc1 (stereo not drawn) | 100.0 | -17.5 | 14.0
Cc1ccc(Nc2c(-c3ccc(O)cc3)nc3cccc(C)n23)cc1 | 104.0 | x | x
CC1=C/C(=N/NC(=O)C2CC2)CC1 | 99.0 | -11.7 | -11.1
CCCn1c(=O)n(C)c(=O)c2c(SCc3cc(=O)n4ccsc4n3)nc(CC(C)C)nc21 | 103.0 | -2.5 | 4.9
COc1ccc(NC(=O)N2CCC(CN3CCCCC3)CC2)cc1OC | 104.0 | -22.5 | 0.0
Cc1[nH]n(-c2ccc(Br)cc2)c(=O)c1C1=c2ccccc2=NC1=O | 101.0 | 2.9 | 64.0*
O=C(NCC(c1ccco1)N1CCCC1)c1ccc(CSc2ncn[nH]2)cc1 (stereo not drawn) | 103.0 | 20.1 | 8.3
CCC(=O)NC(=S)c1c(C)nc2sccn12 | 57.0* | -222.2 | 15.2
COc1ccc(OCC(=O)Nc2ccc(N3CCN(S(C)(=O)=O)CC3)cc2)cc1 | 105.0 | -6.0 | -4.5
Cn1c(=S)[nH]c2ccccc21 | 90.0 | -27.0 | 101.4*
O=S(=O)(Nc1cc(Sc2ncn[nH]2)c(O)c2ccccc12)c1cccs1 | 103.0 | 23.8 | -7.6
Cc1ccc(C2=NS(=O)(=O)N(C)C(C(=O)Nc3sc4c(c3C(N)=O)CCCC4)=C2)cc1 | 94.0 | -66.6 | 57.8*
CC(C)NC(=O)C1CN(S(=O)(=O)c2ccccc2)CCN1S(=O)(=O)c1ccccc1 (stereo not drawn) | 113.0 | 0.9 | x
O=C1CSc2nnc(-c3cccs3)n21 | 57.0* | 0.4 | -101.5
COc1ccccc1NC(=O)Nc1ccnn1Cc1ccccc1 | 104.0 | 5.0 | 18.0
SMILES | Polio RdRp inh | MenB inh | Mtb MbtI inh
Cc1cccc(C)c1NC(=O)CN(C)c1ccc(S(=O)(=O)N(C(C)C)C(C)C)cn1 | 104.0 | -33.3 | 2.8
Cc1nc(CSc2nnc(Cc3cccc4ccccc34)n2N)cs1 | 100.0 | -28.3 | 56.8*
Cc1ccc(-n2c(O)c(/C=N/c3ccccn3)c3ccccc3c2=O)cc1C | 99.0 | x | -0.4
Cc1ccc(Nc2ccc(NCc3ccccc3)nn2)cc1C | 102.0 | -4.2 | 0.9
CCN(C(=O)CO)c1c(N)n(Cc2ccccc2)c(=O)n(CC(=O)Nc2ccc(C)c(C)c2)c1=O | 101.0 | -2.9 | 5.0
O=C(OCCCn1c(=O)[nH]c2ccccc21)c1ccccc1SCC(=O)N1CCCC1 | 102.0 | -21.3 | 2.8
Cc1nc2nc(C(F)(F)F)[nH]c2cc1Br | 104.0 | -32.3 | 69.8*
CCOC(=O)Cn1cc(/C=C2\C(=O)NC(=O)N(c3ccc(F)cc3)C2=O)c2ccccc21 | 68.0 | -29.7 | -3.6
Oc1[nH]c2ccc(Br)cc2c1N=NC(=S)NCC1CCCO1 (stereo not drawn) | 90.0* | -11.3 | 31.0
OC(Cc1cccnc1)(c1ccccc1)c1ccccc1 | 89.0* | -3.2 | -6.2
N#CC(C(=O)c1ccco1)c1nc2ccccc2[nH]1 (stereo not drawn) | 106.0 | -7.6 | 98.3*
C1CCC(N2CCN(C3CCCC3)CC2)C1 | 99.0 | 32.3* | -7.0
Cc1ccccc1NC(=S)Nc1cc(NS(C)(=O)=O)ccc1C | 110.0 | 9.3 | 3.0
Brc1csc(CNCCc2ccco2)c1 | 86.0* | 7.7 | 9.4
O=C1c2ccccc2C(=O)N1Cc1ccc2c(c1)OCO2 | 98.0 | -6.8 | 9.6
COc1ccc2c(c1)CCc1sc(NC(=O)c3cccc(Br)c3)nc1-2 | 101.0 | x | x
O=C(Nc1coc2ccccc12)c1ccc(C(F)(F)F)cc1 | 101.0 | -20.4 | x
CC(=O)c1ccc(NC(=O)C2=CC(c3cccs3)=NS(=O)(=O)N2C)cc1 | -12.0* | x | x
CC1CCN(C(=O)COC(=O)CCN2C(=O)S/C(=C\c3cccs3)C2=O)CC1 | 101.0 | -26.2 | -2.5
NNCCc1ccccc1 | 100.0 | -3.9 | 0.2
COc1cccc(OC(=O)CSc2nnc(-c3cccs3)o2)c1 | 90.0* | x | x
Cc1cc(C)c(NC(=O)c2oc3c(c2C)-c2[nH]ncc2CC3)c(C)c1 | 108.0 | x | x
COc1ccccc1N1CCN(C(=O)c2nc(-c3ccc(C)cc3)n3c2CCCCC3)CC1 | 109.0 | x | x
